Screens as filed in PubChem.
BoNT-F LC inh = BoNT/F light chain protease inhibitors, primary screen, biochemical, flow cytometry, MLPCN library; hit rate 0.22% among 360,000; inhibition, % at 10 µM; AID 588497, 2011; Multiplex microsphere protease cleavage assay; Botulinum neurotoxin type F light chain protease (Clostridium botulinum); in the data active = inhibition above about 35%, passing the limit was not always enough; inconclusive = no clear call, values can overlap the other calls; note: plate controls were buffer without enzyme for full effect and enzyme alone for no effect
BoNT-A LC inh2 = BoNT/A light chain protease inhibitors, primary screen, biochemical, flow cytometry, MLPCN library; inhibition, % at 10 µM; hit rate 0.17% among 360,000; multiplex microsphere protease substrate cleavage; AID 588499, 2011; Botulinum neurotoxin type A light chain protease (Clostridium botulinum A str. ATCC 3502); note: plate controls were buffer without enzyme for full effect and enzyme alone for no effect
Autofluor counter = counter-screen for toxin protease inhibitors: compound fluorescence; compound autofluorescence counterscreen, microsphere flow cytometry; active compounds read high; fluorescence intensity (concentration not given with the values); hit rate 3.1% among 360,000; in the data active = fluorescence intensity above about 16000; inconclusive = no clear call, values can overlap the other calls
FBA Mtb inh = Mtb FBA enzyme inhibitors, primary screen, biochemical, fluorescence, strain H37Rv; hit rate 2.3% among 360,000; inhibition, % at 1 µM; AID 588726, 2011; purified M. tuberculosis FBA, fluorescence read-out; in the data active = inhibition above about 27%;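 note: 0% = vehicle and 100% = reference inhibitor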
Target sequence (P9WQA3 whole entry, looked up): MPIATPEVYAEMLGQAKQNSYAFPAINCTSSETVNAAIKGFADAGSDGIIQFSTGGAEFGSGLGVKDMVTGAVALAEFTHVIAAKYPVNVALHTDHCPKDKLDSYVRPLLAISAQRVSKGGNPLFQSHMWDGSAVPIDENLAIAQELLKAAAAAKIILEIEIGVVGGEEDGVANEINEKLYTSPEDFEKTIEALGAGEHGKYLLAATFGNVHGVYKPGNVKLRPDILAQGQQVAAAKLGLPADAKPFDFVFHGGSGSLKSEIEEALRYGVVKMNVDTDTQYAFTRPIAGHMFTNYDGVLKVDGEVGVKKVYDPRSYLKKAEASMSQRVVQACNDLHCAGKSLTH
Anthrax LF prot = Bacillus anthracis LF protease inhibitors, primary screen, biochemical, multiplex microsphere, MLPCN library; Lethal factor (Bacillus anthracis), P15917; multiplex microsphere protease cleavage assay; inhibition, % at 10 µM; hit rate 0.12% among 360,000; AID 588501, 2011; note: plate controls were buffer without enzyme for full effect and enzyme alone for no effect
GDH-TPI inh = GDH-TPI coupling enzyme inhibitors, primary screen, artefact control for M. tuberculosis FBA inhibitor project, biochemical, absorbance, full deck; GDH-TPI coupled enzyme counterscreen, NADH absorbance; inhibition, % at 4.8 µM; hit rate 1.2% among 360,000; AID 588335, 2011; in the data active = inhibition above about 30%;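 note: 0% = DMSO wells and 100% = wells lacking the enzyme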
Numbers without * were called inactive; i = inactive; u = inconclusive; x = no result given; + = active, no number. This is a sample that favours compounds with a hit; in the whole collection about 6.6% have one here. Cut-off read from the data, not from the text of the source, unless noted: active = inhibition above about 30%; inconclusive = no clear call, values can overlap the other calls; inactive = below that.

SMILES | BoNT-F LC inh | BoNT-A LC inh2 | Autofluor counter | FBA Mtb inh | Anthrax LF prot | GDH-TPI inh
COCCn1c(=S)[nH]c2cc(C(=O)NCCCN3CCOCC3)ccc2c1=O | -2 | -2 | 22856* | -3 | 0 | -1
CCC(Oc1ccc(F)cc1)C(=O)N1CCCCCCC1 (stereo unspecified) | x | x | x | 0 | x | 16
Cn1c(SCC(=O)n2c3c(c4ccccc42)CCCC3)nnc1-c1ccccc1 | -1 | 0 | 22437* | 0 | -1 | -4
O=C(c1cnn2c(-c3ccccc3)cc(-c3ccccc3)nc12)N1CCN(Cc2ccccc2)CC1 | 3 | 2 | 4577 | 9 | 1 | 16
CCCc1cc(=O)n2[nH]c(C(F)(F)F)nc2n1 | -6 | 0 | 3903 | -1 | -8 | 1
CCOc1ncccc1C(=O)NNC(=O)c1cccc(S(=O)(=O)Nc2ccc(OC)cc2)c1 | 1 | 0 | 5366 | -1 | 3 | 2
O=C(Cn1c(=O)sc2ccccc21)Nc1ccc(O)cc1 | -1 | 0 | 2588 | 2 | -3 | 2
N#Cc1ccc(NC(=S)N2CCC3CC2c2cc(-c4ccc5c(c4)OCO5)ccc23)cc1 (stereo unspecified) | -1 | 1 | 5862 | -5 | 2 | x
COc1ccc(-c2ccc(SCC(=O)N3CCOCC3)nn2)cc1OC | 7 | 0 | 11309 | 1 | 0 | 17
CCCS(=O)(=O)Nc1c(C(=O)O)[nH]c2ccc(OC)cc12 | -9 | -1 | 4364 | 129* | 0 | 1
Cc1cccc2cc(C#N)c(N3CCN(C)CC3)nc12 | 8 | 0 | 8650 | 5 | -3 | -8
COc1cccc2c1OC[C@@H](CO)[C@H]2N(C)C(=O)Nc1ccc(Cl)cc1Cl | -10 | -7 | 17819* | 0 | -1 | 10
Cc1n[nH]c(C)c1N1C(=O)c2cccc3c(N4CCCCCC4)ccc(c23)C1=O | 33 | 16 | 20898* | -18 | -6 | 10
Cc1cc(-c2ccccc2)nc(SCC(=O)N2CCCC2)n1 | -12 | -1 | 4573 | 1 | 2 | 3
CCN1CC=C2C(C1)C(c1ccc(Cl)s1)C(C#N)=C(N)C2(C#N)C#N (stereo unspecified) | -1 | 1 | 10215 | 6 | -11 | 10
Cn1c(=O)[nH]c(=O)c2c1nc(OC(=O)c1ccccc1)n2CC(O)COc1ccc(F)cc1 (stereo unspecified) | -4 | -1 | 16708* | 3 | 1 | 5
Cc1ccc(NC(=O)N2CCC(=O)N2)cc1 | -5 | -3 | 23674* | -1 | -8 | 11
CNc1ccccc1C(=O)OC(C)C(=O)Nc1ccc(Cl)cn1 (stereo unspecified) | 11 | 10 | 3034 | 112* | 6 | 22
COC(=O)C1CCN(C(=O)/C=C/c2ccc(OC)cc2)CC1 | i | -21 | u | -1 | 35* | 7
CCOc1ccc(N2CSC(=S)N(c3ccc(OCC)cc3)C2)cc1 | u | 0 | 3691 | 1 | 32* | -8
COc1ccc(N2CCN(CCNC(=O)c3c(C)cc(=O)oc3C)CC2)cc1 | -3 | 0 | 10530 | 2 | -5 | 40*
Nc1ccccc1NC(=O)CCn1c(=S)[nH]c2ccccc2c1=O | 4 | 0 | 4070 | 2 | -4 | 8
COc1cc(OC)c(C2C(C(=O)Nc3ccccc3)=C(C)Nc3ncnn32)cc1OC (stereo unspecified) | 1 | 0 | 16373* | -1 | 0 | -1
COCC(C)NC(=O)COCc1cc(-c2ccc3c(c2)OCO3)on1 (stereo unspecified) | -10 | -3 | 3693 | 1 | -16 | -4
COc1ccc(-n2nc(C(=O)NCc3ccco3)c3ccccc3c2=O)cc1 | 4 | 5 | 19127* | -2 | -1 | 7
SMILES | BoNT-F LC inh | BoNT-A LC inh2 | Autofluor counter | FBA Mtb inh | Anthrax LF prot | GDH-TPI inh
CN1C(=O)C(=Cc2cn(CC(=O)N3CCCC3)c3ccccc23)C(=O)N(C)C1=O | 0 | -2 | 4764 | -11 | -4 | 7
Cc1ccc(S(=O)(=O)Nc2cc(C(=O)O)ccc2N2CCCCC2)cc1 | 1 | -1 | 23478* | 3 | -2 | 6
CC1([N+](=O)[O-])COP(=O)(Nc2cccc(Br)c2)OC1 (stereo unspecified) | 25 | 2 | 16672* | 3 | 1 | 7
Cc1nccc(-c2sc(-c3cccs3)nc2C)n1 | u | u | 3847 | + | 3 | 26
O=C(O)c1ccc(N/N=C/c2cc3ccccc3nc2Cl)cc1 | -1 | 1 | 3722 | 3 | -2 | 37*
Cc1nc2c(c3c1[nH]c1ccccc13)C(O)CC(C)(C)C2 (stereo unspecified) | -2 | 0 | 2183 | 120* | -1 | 7
Oc1cccc(/C=N/Nc2ncnc3c2ncn3Cc2ccccc2)c1 | -6 | -2 | 2078 | 2 | -2 | 37*
Cc1ccc(S(=O)(=O)N/N=C\C=C\c2ccccc2)cc1 | 0 | 0 | 7939 | -2 | -3 | 16
COCCOC(=O)C1=C(C)NC(=O)NC1c1c(Cl)nc2ccccn2c1=O (stereo unspecified) | 8 | 2 | 2157 | 3 | 3 | 31*
COc1ccc(C(=O)N/C(=C\c2cn(C)c3ccccc23)C(=O)NCCCn2ccnc2)cc1 | 6 | -1 | 5517 | -1 | 0 | 41*
Cn1nccc1C(=O)N1CCN(S(=O)(=O)c2ccc(Br)s2)CC1 | 2 | 0 | 5497 | 2 | 3 | 3
Cc1ccc2nc(-c3ccc(N4C(=NC(=O)CCC(=O)O)SC5CS(=O)(=O)CC54)cc3)sc2c1 (stereo unspecified) | -2 | 1 | 2071 | 66* | 0 | 11
CCOc1ccc(CCNC(=O)Cn2cccc2C(=O)c2ccccc2C)cc1OCC | -8 | 0 | 8511 | 0 | -3 | 1
CCCCSc1nnc2c(n1)[nH]c1ccccc12 | 2 | -1 | 21409* | 4 | 1 | -8
CC(=O)Nc1ccc(/C=N/NC(=O)CNC(=O)c2ccccc2)cc1 | -2 | 0 | 4303 | -4 | -4 | 4
CCCc1nc2c(C)ccc(C)c2c(N)c1CC | 1 | u | 22777* | 6 | -7 | 8
Cc1ccc(NC(=O)Nc2ccc(F)cc2F)c(OC(F)F)c1 | -4 | 0 | 4071 | -3 | -4 | -10
COc1ccc(Br)cc1C1N2CC3(C)CN1CC(C)(C2)C3=O (stereo unspecified) | -2 | 0 | 3771 | 1 | -3 | -1
CCN1/C(=C/c2ccc3cc(C)ccc3[n+]2CC)Sc2ccccc21 | -28 | 78* | 6257 | -14 | 22 | 7
CC(=O)C1CCC2C3CC(C)C4(O)CC(=O)CCC4(C)C3C(O)CC12C (stereo unspecified) | -5 | 0 | 2877 | 1 | -5 | 9
COc1ccc(CCn2c(=N)c(C(=O)NC3CCCC3)cc3c(=O)n4cccc(C)c4nc32)cc1 | 15 | 18 | 5803 | 3 | 18 | 15
Cc1cccc(N=C2NC(=O)/C(=C/c3cccnc3)S2)c1C | u | -3 | 5618 | -1 | 0 | 21
